Rows were chosen to be rich in hits. Some 7.4% of all compounds tested hit in one or more screens of this group.
Rab9 promoter act: qHTS Assay for Rab9 Promoter Activators | Huh7 Rab9 promoter-luciferase reporter, luminescence, 24 h | Potency, µM (titrated, usually from 9.22 µM), for inactives: at the highest dose activation, negative = inhibition, usual class: activators | 320,000 tested, 2.8% active; also: % of control where 0% means no effect; nearly all actives have a fitted effect of over 60% in size
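Using Huh7 cells stably transfected with Rab9 promoter–luciferase, compounds were incubated 24 h at 37 °C, 5% CO2; luciferase luminescence was read 10 min after reagent addition.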
SMN2 splice up: qHTS Assay for Enhancers of SMN2 Splice Variant Expression. HEK293 SMN2-luciferase splicing reporter, luminescence, 30-36 h. AID 1458, 2008. 210,000 tested, 2.8% active. Potency, µM (highest dose often 46.1 µM), inactives show at the top dose activity change, positive = activation, actives largely listed as activators; also: % of control where 0% means no effect; nearly all actives have a fitted effect of over 55% in size
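qHTS luciferase splicing reporter: luminescence rises when SMN2 exon 7 is included in transfected HEK293 cells. Compound exposure lasted 30-36 h at 37C, with 4.5 mM final sodium butyrate as control, followed by a ONE-Glo read.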
KinaseGlo FLuc: Counterscreen for Luciferase (Kinase-Glo TM) Inhibition; Kinase-Glo luciferase, ATP luminescence, 8 min; Potency, µM (top dose mostly 38.3 µM), for inactives: at the top dose activity change, negative = inhibition, hits mostly inhibitors; Luciferin 4-monooxygenase (Photuris pensylvanica), Q27757; AID 1379, 2008; 200,000 tested, 0.28% active; also: % is scaled to controls: 0 for no effect and ±100 for the full control effect; nearly all actives have a fitted effect of over 60% in size
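Inhibition of Kinase-Glo luciferase light generation was assessed at 10 uM ATP in pH 7.2 imidazole buffer, with luminescence measured after eight minutes at ambient temperature.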
FLuc counter: qHTS profiling assay for firefly luciferase inhibitor/activator using purifed enzyme and Km concentrations of substrates (counterscreen for miR-21 project); AID 588342, 2011; Luciferin 4-monooxygenase (Photinus pyralis), P08659; purified FLuc, Km substrates, luminescence inhibition; Potency, µM (doses to about 57.5 µM), inactives show at the highest dose activity change, negative = inhibition, actives largely listed as inhibitors; 360,000 tested, 6.9% active;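 also: plate controls were vehicle for no effect and reference inhibitor for full effect; nearly all actives have a fitted effect of over 55% in size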
Target sequence (P08659 whole entry, looked up): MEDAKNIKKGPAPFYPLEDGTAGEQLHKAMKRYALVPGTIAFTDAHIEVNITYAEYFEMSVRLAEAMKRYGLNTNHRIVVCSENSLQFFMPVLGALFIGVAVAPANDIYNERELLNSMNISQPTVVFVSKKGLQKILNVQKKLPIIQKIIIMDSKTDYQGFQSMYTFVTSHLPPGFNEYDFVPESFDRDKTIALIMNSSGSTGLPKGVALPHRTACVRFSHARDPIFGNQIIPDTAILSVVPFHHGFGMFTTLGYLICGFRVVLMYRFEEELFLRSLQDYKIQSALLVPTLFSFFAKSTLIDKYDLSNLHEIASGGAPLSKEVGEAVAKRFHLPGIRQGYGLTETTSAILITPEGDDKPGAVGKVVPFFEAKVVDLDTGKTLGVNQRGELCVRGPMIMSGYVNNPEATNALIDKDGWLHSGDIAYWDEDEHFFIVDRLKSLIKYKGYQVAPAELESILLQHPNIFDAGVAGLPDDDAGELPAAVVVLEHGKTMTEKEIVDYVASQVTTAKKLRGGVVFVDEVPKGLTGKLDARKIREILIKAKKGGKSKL
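Purified P. pyralis luciferase (10nM final) with 10uM D-luciferin and 10uM ATP (Km levels) in 50mM Tris acetate pH 7.5, 10mM Mg acetate, 0.01% Tween-20, 0.05% BSA; qHTS 6-point titration, ~60 µM downward; luminescence read.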
ELG1 genotox: qHTS screen for small molecules that induce genotoxicity in human embryonic kidney (HEK293T) cells expressing luciferase-tagged ELG1. HEK293T ELG1-luciferase reporter, luminescence, 16 h. Potency, µM (top dose mostly 46 µM), without a hit: top-dose activity change, positive = activation, usual class: activators. 330,000 tested, 1.3% active. AID 504466, 2011; also: % of control where 0% means no effect; nearly all actives have a fitted effect of over 60% in size
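Genotoxic stress is detected as increased luminescence from luciferase-tagged ELG1 in HEK293T cells, measured with ONE-Glo after a 16 hr treatment at 37 °C.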
NPC1 promoter act: qHTS Assay for NPC1 Promoter Activators | Huh7 NPC1 promoter luciferase reporter, 24 h | Potency, µM (titrated, usually from 9.22 µM), for inactives: top-dose activation, actives largely listed as activators | 320,000 tested, 2.4% active | AID 485313, 2010; also: % of control where 0% means no effect; nearly all actives have a fitted effect of over 60% in size
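Stable NPC1-promoter luciferase Huh7 line; cpd (DMSO) 24 h, 37 °C, 5% CO2; Amplite luciferase reagent 10 min RT; luminescence readout. qHTS format.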
An asterisk follows results filed as active; ? = inconclusive; nt = no result shown; [ ] = another dose, or the depositor's remark. Calls follow the shape of the dose curve; as a rule, active = well fitted curve in the direction sought with a large enough effect; inconclusive = small, poorly fitted or top-dose-only effect, or another doubt; inactive = no such curve, though single readings can be large; an effect the other way counts as inactive or inconclusive. Potency is read from the fitted curve at half-maximal effect.

SMILES | Rab9 promoter act | SMN2 splice up | KinaseGlo FLuc | FLuc counter | ELG1 genotox | NPC1 promoter act
COc1cc(OC)c2c(c1)OC(c1ccccc1)CC2=O (stereo not given) | nt | nt | -0.6% | nt | nt | nt
COc1ccc(-c2coc3cc(O)cc(O)c3c2=O)cc1 | 2.82µM* | 17.8µM* | 0.7% | 6.01µM* | 23.1µM* | 2.24µM*
CCCCn1cc(S(=O)(=O)c2ccc(Cl)cc2)c(=O)c2cc(F)c(N3CCCCC3)cc21 | nt | nt | nt | -0.3% | nt | nt
COc1cccc(N=Nc2c(=O)[nH]n3c(C)cc(C)nc23)c1 | 1.0% | 23.7% | 6.2% | -16.9% | 0.2% | -2.3%
CC(C)c1ccc(/C=C2\SC(=S)N(CCC(=O)N3CCCCC3CCO)C2=O)cc1 (stereo not given) | -31.4% | nt | nt | 3.38µM* | -14.2% | -24.0%
COC(=O)c1sc(N2C(=O)c3oc4ccc(C)cc4c(=O)c3C2c2ccc(O)c(OC)c2)nc1C (stereo not given) | nt | -4.2% | nt | -6.4% | nt | nt
Cn1ncc(C#N)c1NC(=O)c1cc(-c2ccccc2Cl)on1 | 8.3% | 6.0% | 1.2% | 26.9µM* | 3.3% | 14.8%
CCOc1ccccc1CN(CCc1ccc2c(c1)OCO2)Cc1cc(OC)c(OC)cc1OC | nt | -28.5% | nt | -6.3% | nt | nt
Cc1ccc(-c2nnc(NC(=O)c3ccco3)s2)cc1 | 2.24µM* | nt | nt | 1.51µM* | 4.61µM* | 2.24µM*
COc1ccc(OCc2cc(C(=O)N(C)Cc3cc(C4CC4)n[nH]3)no2)c(Cl)c1 | 2.82µM* | nt | nt | 12µM* | ? | 3.55µM*
CC(C)C(=O)Nc1cccc(NC(=O)c2cc3ccccc3o2)c1 | ? | 17.8µM* | -2.3% | 6.01µM* | ? | ?
Cc1ccc(NC(=O)C(=O)NCCCN2CCCC2=O)c(C)c1 | ? | nt | nt | ? | 12.2% | 23.9%
C(=C\c1nc(-c2ccccc2)no1)/c1ccccc1 | 0.562µM* | 10µM* | 0.5% | 1.35µM* | ? | 1.58µM*
O=C(CSc1ccccc1)Nc1ccc(-c2nc3ccccc3[nH]2)cc1 | 3.16µM* | 8.91µM* | -0.4% | ? | ? | 2.24µM*
O=C(O)c1cc(C(=O)C(=O)c2cc(C(=O)O)c(O)c3ccccc23)c2ccccc2c1O | nt | -1.9%[9.22 µM] | -2.0%[7.66 µM] | nt | nt | nt
CC(C)(C)C(=O)/C=C/c1ccc(Oc2ccccc2)cc1 | 6.31µM* | nt | nt | 6.01µM* | ? | ?
Cc1cccc(C(=O)Nc2nc3ccc(S(C)(=O)=O)cc3s2)c1 | ? | nt | nt | 2.13µM* | ? | 2.24µM*
NC1=Nc2cccc3cccc1c23 | -1.9% | 1.9% | 1.7% | -7.9% | -3.1% | 2.7%
Cc1ccc(NC(=O)CCc2c(C)nn(-c3ccc(N4CCOCC4)nn3)c2C)cc1C | -0.2% | nt | nt | ? | 6.0% | 5.3%
COC(=O)c1ccc(/C=N/Nc2nc(-c3ccccc3)cs2)cc1 | 20.0% | nt | nt | -2.4% | 6.0% | 12.1%
COC(=O)c1ccccc1NC(=O)c1ccc(-c2nc(COc3ccccc3)c(C)o2)cc1 | nt | nt | nt | -5.4% | nt | nt
O=C(Oc1ccc(C(=S)N2CCOCC2)cc1)c1ccccc1F | 5.9% | nt | nt | ? | 5.2% | -3.1%
C/C(=N\Nc1cc(N2CCOCC2)ncn1)c1ccc(O)cc1 | 2.7% | nt | nt | 19µM* | 9.4% | -0.5%
CCOc1ccc2nc(N3CCCC(C(=O)NCC4CCCO4)C3)sc2c1 (stereo not given) | ? | nt | nt | 4.78µM* | 12.5% | ?
FC(F)Sc1ccc(NC(=S)NC2CCCC2)cc1 | 3.16µM* | ? | -2.0% | 13.5µM* | 5.6% | 26.9%
SMILES | Rab9 promoter act | SMN2 splice up | KinaseGlo FLuc | FLuc counter | ELG1 genotox | NPC1 promoter act
COc1ccc(Br)cc1C(=O)Nc1cccc(NC(=O)c2ccco2)c1 | -6.5% | nt | nt | 23.9µM* | -19.6% | 1.5%
CCn1c2ccccc2c2cc(NC(=O)c3ccco3)ccc21 | 8.3% | 10.4% | 1.7% | ? | 15.0% | 6.4%
C/C(=N\NC(=O)c1ccc2c(c1)OCO2)c1cccnc1 | 3.55µM* | nt | nt | ? | ? | ?
S=C(Nc1ccc(Cl)c(Cl)c1)NC1CCCCC1 | 13.0% | ? | 10.5% | ? | -4.0% | 8.7%
COc1cccc(/C=N/n2cnc3cc(C)c(C)cc32)c1OC | 20.4% | nt | nt | 12µM* | 16.1% | ?
CCOC(=O)c1c(C)oc2ncnc(Nc3ccc(F)cc3Cl)c12 | nt | nt | nt | -4.4% | nt | nt
CC1CCN(c2ccc(NC(=O)c3cccnc3)cc2)CC1 | ? | 28.2µM* | -3.7% | 12µM* | 11.4% | ?
O=C(COC(=O)c1ccccc1Br)NC1CCCCCCC1 | nt | nt | nt | nt | -0.6% | nt
Cc1cc(C)n(-c2nnc(NC(C)(C)C)nn2)n1 | 3.16µM* | 12.6µM* | -21.2% | 21.3µM* | ? | ?
Cc1ccc(C(=O)CSc2ncc3c(n2)-c2ccccc2N(Cc2ccc(Cl)cc2)S3(=O)=O)cc1 | nt | nt | nt | -4.6% | nt | nt
C=C1C2(C(=O)Nc3ccc(SC(F)F)cc3)CCC(C2)C1(C)C (stereo not given) | -5.9% | -32.6% | -0.2% | -2.9% | -0.7% | 1.2%
O=C1c2ccccc2CCC12N=NCC2c1ccc(Cl)cc1 (stereo not given) | 6.8% | -13.3% | -3.0% | 21.3µM* | -0.2% | -3.9%
O=C(Nc1ccncc1)c1cccs1 | 2.9% | 13.7% | -10.6% | 3.4% | -0.7% | -1.0%
O=C(Nc1ccc(NC(=O)C2CC2)cn1)c1ccccc1 | 0.355µM* | nt | nt | 2.69µM* | ? | 0.316µM*
Clc1ccc(CCNC(c2cccc(Cl)c2)c2nnc(-c3ccccc3)o2)cc1 (stereo not given) | nt | -7.5% | nt | -12.6% | nt | nt
COc1ccc(NC(=O)Nc2ccc3c(c2)N(C)C(=O)CS3)cc1Cl | 0.5% | -21.6% | 0.4% | 16.9µM* | -2.1% | -0.8%
CC(=O)Nc1ccc(C(=O)N/N=C/c2ccc(F)cc2)cc1 | 0.4% | -21.3% | -4.8% | -13.3% | 4.1% | -0.9%
CCn1c(C)cc(/C=C2\NC(=O)N(Cc3ccccc3)C2=O)c1C | 3.3% | -4.7% | -3.3% | -15.4% | 0.0% | 8.2%
CC(O)[C@@H](O)[C@H]1CNc2nc(N)[nH]c(=O)c2N1 (stereo not given in full) | nt | -9.9% | -1.0% | nt | nt | nt
Cc1noc(C)c1COc1ccc(C(=O)Nc2nnc(CC(C)C)s2)cc1 | -17.8% | nt | nt | -1.7% | 1.6% | -8.9%

Screening results: PubChem, National Center for Advancing Translational Sciences (NCATS)
